CHX counter = counter-screen for Shiga toxin inhibitors: cycloheximide protein synthesis inhibition | cell reporter, cycloheximide protein synthesis inhibition counterscreen | max response, % | actives 12% (n = 300,000) | AID 2314; in the data active means max response mostly above about 13%, no sharp cut-off; inactive means mostly below about 14%; further: read at 38.3 µM for the half of the compounds with a filed dose
Giardia FBPA inh = blocks Giardia fructose-bisphosphate aldolase activity; A8B2U2; purified Giardia FBPA; Potency, µM (highest dose often 59.6 µM), most hits filed as inhibitors; actives 0.71% (n = 290,000); further: nearly all actives have a fitted effect of over 55% in size
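Giardia FBPA (40 nM reagent) was preincubated 10 min at RT with compound (up to 57.5 uM final), then substrate plus GAPDH/TPI/NAD/arsenate coupling system with diaphorase/resazurin was added; resorufin fluorescence (525/598 nm) was read after 20 min.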
LmPK inh = blocks Leishmania mexicana pyruvate kinase activity; AID 1721; actives 0.37% (n = 290,000); purified LmPK, Kinase-Glo ATP luminescence, 1 h; Q27686; Potency, µM (top dose mostly 57.5 µM), most hits filed as inhibitors
Target sequence (Q27686 whole entry, looked up): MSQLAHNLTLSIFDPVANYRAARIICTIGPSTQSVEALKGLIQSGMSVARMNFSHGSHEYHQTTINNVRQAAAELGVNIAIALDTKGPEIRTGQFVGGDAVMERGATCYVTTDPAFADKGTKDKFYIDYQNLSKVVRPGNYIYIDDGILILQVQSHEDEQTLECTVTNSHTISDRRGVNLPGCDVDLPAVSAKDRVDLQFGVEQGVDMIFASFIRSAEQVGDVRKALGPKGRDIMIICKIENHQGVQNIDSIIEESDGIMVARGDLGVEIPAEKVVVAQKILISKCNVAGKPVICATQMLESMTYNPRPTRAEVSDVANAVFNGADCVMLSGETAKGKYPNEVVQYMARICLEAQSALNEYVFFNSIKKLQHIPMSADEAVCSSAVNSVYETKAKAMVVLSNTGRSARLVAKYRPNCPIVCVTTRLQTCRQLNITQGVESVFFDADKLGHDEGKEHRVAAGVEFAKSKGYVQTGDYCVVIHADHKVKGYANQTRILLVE
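ATP generated from ADP (0.1 mM) and PEP (0.5 mM) by 0.1 nM LmPK over 1 h at room temperature (pH 7.2 imidazole buffer) was detected by coupled luciferase luminescence. Values were normalized to uninhibited and no-enzyme wells.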
RE007 growth inh = less growth of the S. pombe RE007 Vpr strain. Potency, µM (titrated, usually from 92.2 µM), actives largely listed as inhibitors. S. pombe RE007 Vpr strain, BacTiter-Glo ATP luminescence, 24 h. actives 0.21% (n = 360,000). AID 651644; active means well fitted falling curve with a large enough effect; inconclusive means small, poorly fitted or top-dose-only effect; inactive means no such curve, though single readings can be large or run the other way; further: nearly all actives have a fitted effect of over 50% in size
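Fission yeast RE007 carrying one integrated HIV-1 vpr copy, seeded at OD 0.01 in PMG+AL medium with 23 nL pinned compound. Grown 24 h at 30 degrees; viability read by BacTiter-Glo luminescence after 5 min.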
Shiga inhibitor = inhibitors of Shiga toxin in Vero cells; inhibition, % at 38.7 µM; actives 9.2% (n = 290,000); Vero cells, Shiga toxin protein synthesis inhibition reporter; in the data active means inhibition mostly above about 28%, no sharp cut-off; inactive means mostly below about 43%
Tb PYK inh = inhibitors of Trypanosoma brucei pyruvate kinase | Potency, µM (doses to about 76.8 µM), usual class: inhibitors | AID 624173 | TbPYK enzyme, Kinase-Glo Plus ATP luminescence, 45 min | Q57TT1 | actives 0.12% (n = 410,000); further: nearly all actives have a fitted effect of over 50% in size
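TbPYK + substrate in 50 mM TEA pH 7.2, 100 mM KCl, 10 mM MgCl2, 0.05% BSA, 0.01% Tween-20; cpd pinned; ADP 130 uM final; 45 min RT; Kinase-Glo Plus 10 min; luminescence endpoint.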
A number is an active result; i = inactive; ? = inconclusive; nt = no result given; + = active, no number; [ ] = dose if it differs, or a comment. The sample as a whole holds a higher share of hits than the screen did. Unless noted, the call rests on the fitted dose curve; in most records, active means well fitted curve in the direction sought with a large enough effect; inconclusive means small, poorly fitted or top-dose-only effect, or another doubt; inactive means no such curve, though single readings can be large; an effect the other way counts as inactive or inconclusive.

SMILES | CHX counter | Giardia FBPA inh | LmPK inh | RE007 growth inh | Shiga inhibitor | Tb PYK inh
CCOC(=O)CCNC(=O)CCc1nnc(CCCc2ccccc2)o1 | 29 | i | i | i | 96 | i
S=C(NCCc1ccccn1)Nc1cccc(Cl)c1 | i | i | i | i | i | i
CCCCn1c(N)c(N(CC(C)C)C(=O)c2cc(S(=O)(=O)N3CCCCC3)ccc2C)c(=O)[nH]c1=O | nt | nt | nt | i | nt | i
COc1ccc(CN2CCN(C(=O)C3CCN(C(=O)Nc4ccccc4)CC3)CC2)cc1OC | nt | nt | nt | i | nt | i
Cc1cc(=O)[nH]c(N/N=C/c2ccc([N+](=O)[O-])cc2)n1 | i | i | i | nt | i | nt
COc1cccc(C2=CC(c3cccs3)n3nnnc3N2)c1 (configuration not stated) | 40.6 | i | i | i | 48.2 | i
CC(C)(C)C(=O)OC/C(N)=N/OC(=O)c1ccc(Cl)c(Cl)c1 | 20 | i | i | i | i | i
CN(C)c1ccc(/C=C/C=C2/C(=O)NC(=O)N(c3ccccc3)C2=O)cc1 | i | i | 12.6µM | i | i | ?
O=C(Cn1nnc(-c2ccccc2F)n1)Nc1ccc2c(c1)OCCO2 | 32.2 | i | i | i | 79.1 | i
CCN(CC)S(=O)(=O)c1cc(C(=O)OCC(=O)Nc2cccc(S(=O)(=O)N(C)C)c2)ccc1F | i | i | i | i | i | i
COc1ccc(/C(N)=N/OC(=O)CCC2CCCC2)cc1OC | 23 | i | i | i | 58 | i
O=C(NC1CCCCC1)c1ccc(COCC(F)(F)F)o1 | i | nt | i | i | i | i
CN(C)c1ncc2nc(-c3ccccc3)c(=O)n(C)c2n1 | nt | i | nt | nt | nt | nt
c1ccc(CCCNCCCn2cnc3c(OCc4ccccc4)ncnc32)cc1 | nt | nt | nt | i | nt | i
C=CCNC(=O)N1CCCC(C(=O)c2cccc(OC(C)C)c2)C1 (configuration not stated) | 25.6 | i | i | i | 118.2 | i
CCN1CCN(c2cc(C)c3cc(NC(=O)CCC(=O)N4CCN(c5ccccc5OC)CC4)ccc3n2)CC1 | 17.2 | i | i | i | i | i
Cc1cc2c(cc1C)-n1nnnc1C(N(Cc1ccccc1)Cc1ccccc1)C(=O)N2 (configuration not stated) | nt | nt | nt | i | nt | nt
Cc1[nH]c2ccccc2c1C(=O)/C=C\c1ccccc1Cl | 36 | i | i | i | 24 | i
Cc1cc(N/C=C2\CCCCC2=O)no1 | 16 | i | i | i | i | i
COc1cc(NC(=O)CN2CCC(C)CC2)c(C)cc1[N+](=O)[O-] | i | i | i | nt | + | i
Cc1ccccc1-c1noc(-c2cccnc2N2CCN(c3ccccc3)CC2)n1 | nt | nt | nt | nt | nt | i
Cc1ccc(-n2c(-c3ccco3)n[nH]c2=S)cc1 | i | i | ? | i | i | 6.3µM
CCOC(=O)CSc1ncnc2c1cnn2-c1ccc(Cl)cc1 | i | i | i | i | i | i
O=C(Nc1nnc(-c2ccccc2F)s1)Nc1ccccc1F | i | i | i | i | i | i
CCCN1[C@@H]2C[C@@H](O)CC[C@@H]2C[C@H]1C(=O)OC | nt | i | nt | nt | nt | nt
SMILES | CHX counter | Giardia FBPA inh | LmPK inh | RE007 growth inh | Shiga inhibitor | Tb PYK inh
CCOC(=O)c1c(C)[nH]c(C(=O)COC(=O)[C@H](C)NC(=O)c2ccccc2Cl)c1C | 28 | i | i | i | 49 | i
COC(=O)c1ccc2nc(-c3cccc(Cl)c3)c(Cc3ccsc3)n2c1 | nt | nt | nt | i | nt | i
Cc1cc(Cn2nc(C(=O)NCC3CC3)cc2-c2ccccc2)on1 | nt | nt | nt | i | nt | i
CC(C)(C)C(=O)N1CCc2cc(-c3csc(N)n3)ccc21 | i | nt | ? | i | i | i
Cc1nc2ccc(S(=O)(=O)N(CC(=O)Nc3ccc(F)cc3F)Cc3ccccc3)cc2s1 | nt | nt | nt | nt | nt | i
Cc1cc(OC(C)C(=O)N2CCN(CCc3ccccn3)CC2)ccc1Cl (configuration not stated) | nt | nt | nt | nt | nt | i
O=C1C(C=NCCN2CCOCC2)=C(O)c2ccccc21 | 47.2 | i | i | i | 83.9 | i
CCOC(=O)c1c(C)oc2nc(C)nc(NCc3ccc(OC)cc3OC)c12 | nt | nt | nt | nt | nt | i
c1ccc2c(c1)oc1c(NCCN3CCOCC3)ncnc12 | i | i | i | i | i | i
Cc1cc(C)cc(OCC(=O)Nc2ccc(F)cc2)c1 | i | i | i | i | i | ?
Cc1ccc(S(=O)(=O)NCc2nc3ccccc3[nH]2)cc1 | i | i | i | i | i | i
O=C(Nc1ccc(Br)cc1)c1ccccc1CC[N+](=O)[O-] | i | i | i | i | i | i
Cc1cc(C(=O)CSc2ncccn2)c(C)n1Cc1ccco1 | 46 | i | i | i | 79 | i
CC(C)C(=O)Nc1nc(-c2ccccc2)ns1 | 48 | i | i | i | 96 | i
Cc1cc(=O)oc2cc(NC(=S)NNC(=O)c3c(Cl)cnn3C)ccc12 | i | nt | i | i | 48 | i
CC(C)C[C@@H](CSc1ccccc1)N1CCN(CCc2ccccc2)CCC1=O | 18 | i | i | i | 30 | i
CS(=O)(=O)Nc1cccc(C2=NN(S(C)(=O)=O)C(c3ccccc3)C2)c1 (configuration not stated) | i | i | i[11.5 µM] | i | i | i
Cc1cc(N(C)C)c(C#N)c(NCc2ccccc2)n1 | i | i | i | i | i | i
CC(C)(C)OC(=O)N1CCC(c2cc(-c3cccs3)n[nH]2)CC1 | 26 | i | i | i | i | i
NNc1nc(Nc2ccccc2)nc(Nc2ccccc2)n1 | i | i | i | i | 36 | i
CS(=O)(=O)CCCCN=C=S | nt | i | nt | nt | nt | nt
CCCC(=O)N1CCC1(C)C(=O)Nc1ccc2scnc2c1 (configuration not stated) | nt | nt | nt | i | nt | i
Cc1ccsc1CN(C(=O)COc1ccc(Br)cc1)C1CCS(=O)(=O)C1 (configuration not stated) | nt | nt | nt | nt | nt | i
N#C/C(C(=O)c1ccccc1)=C1/CCCCCN1 | 44 | i | i | 28µM | 94 | i
O=C(/C=C/c1ccc(OCc2cccc(Cl)c2)cc1)N1CCOCC1 | 24 | i | i | i | i | i

Assay outcomes as filed in PubChem.
